Measurements: PubChem BioAssay (EPA / NIEHS)
Results filed as inconclusive are left out. The source made the active and inactive calls. Rule for the calls, unless noted: active = hit-call score of the fitted dose curve at least 0.9, where 1 is the maximum; inactive = score below 0.9.

Legend:
[1] = target: Retinoic acid receptor RXR-alpha (Homo sapiens) (UniProt P19793); test: OT_NURR1_NURR1RXRa_1440: Odyssey Thera (OT) 24-hour HEK293T Protein Complementation Assay for Nurr1/retinoid X receptor (RXR) (AID 2283386; active = hit-call score of the fitted dose curve at least 0.9, where 1 is the maximum)
Sequence of Retinoic acid receptor RXR-alpha (Homo sapiens) (P19793 whole entry, looked up, the tested form may be a part): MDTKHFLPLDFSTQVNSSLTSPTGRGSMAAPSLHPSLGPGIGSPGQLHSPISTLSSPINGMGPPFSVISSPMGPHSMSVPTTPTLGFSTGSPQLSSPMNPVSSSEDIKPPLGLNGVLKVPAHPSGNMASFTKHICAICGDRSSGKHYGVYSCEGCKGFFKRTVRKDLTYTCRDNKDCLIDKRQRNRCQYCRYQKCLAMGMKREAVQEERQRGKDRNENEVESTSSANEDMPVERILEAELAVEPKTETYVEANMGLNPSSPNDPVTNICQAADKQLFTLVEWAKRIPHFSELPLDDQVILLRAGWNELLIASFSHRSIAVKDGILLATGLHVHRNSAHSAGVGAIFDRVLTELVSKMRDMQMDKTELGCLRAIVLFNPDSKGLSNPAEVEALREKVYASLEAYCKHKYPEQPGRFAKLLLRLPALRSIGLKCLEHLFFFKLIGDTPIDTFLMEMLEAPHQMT
Outline: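 Cell-based binding reporter: HEK293T cells, 24 h exposure, fluorescence-detected fragment complementation, DMSO as baseline.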

[2] = target: Peroxisome proliferator-activated receptor gamma (Homo sapiens) (UniProt P37231); test: OT_PPARg_PPARgSRC1_0480: Odyssey Thera (OT) 8-hour Protein-Complementation Assay for Peroxisome Proliferator-activated Receptor Gamma / SRC-1 Co-activator (AID 2283387; active = hit-call score of the fitted dose curve at least 0.9, where 1 is the maximum)
Sequence of Peroxisome proliferator-activated receptor gamma (Homo sapiens) (P37231 whole entry, looked up, the tested form may be a part): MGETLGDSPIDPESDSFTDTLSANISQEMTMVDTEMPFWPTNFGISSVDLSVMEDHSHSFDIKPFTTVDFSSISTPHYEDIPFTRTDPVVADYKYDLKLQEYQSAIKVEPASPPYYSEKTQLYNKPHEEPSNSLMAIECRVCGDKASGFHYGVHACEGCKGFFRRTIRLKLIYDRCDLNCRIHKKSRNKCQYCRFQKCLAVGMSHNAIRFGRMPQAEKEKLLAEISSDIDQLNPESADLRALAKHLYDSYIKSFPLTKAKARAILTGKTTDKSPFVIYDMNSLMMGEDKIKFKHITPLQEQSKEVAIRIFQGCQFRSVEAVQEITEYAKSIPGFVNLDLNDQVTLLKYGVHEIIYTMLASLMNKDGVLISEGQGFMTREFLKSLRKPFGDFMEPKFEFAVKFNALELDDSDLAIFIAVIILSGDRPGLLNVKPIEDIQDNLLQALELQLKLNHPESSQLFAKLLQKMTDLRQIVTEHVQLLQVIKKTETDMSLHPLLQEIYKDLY
Outline: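 Read-out: 488 nm N/C fluorescence ratio from complemented Venus YFP fragments, ≥350 cells per image, gain-of-signal fitted against DMSO baseline. Fusions of PPARg/SRC-1 with IFP1/IFP2 expressed transiently in HEK293T; compounds applied 8 h.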

[3] = target: Peroxisome proliferator-activated receptor gamma (Homo sapiens) (UniProt P37231); test: OT_PPARg_PPARgSRC1_1440: Odyssey Thera (OT) 24-hour Protein-Complementation Assay for Peroxisome Proliferator-activated Receptor Gamma/ SRC-1 Co-activator (AID 2283388; active = hit-call score of the fitted dose curve at least 0.9, where 1 is the maximum)
Outline: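 HEK293T cells transiently transfected with PPARg and SRC-1 fused via (Gly4Ser)2 linker to split Venus YFP fragments (IFP1/IFP2) were dosed 24 h; fixed, Draq5-stained, imaged at 488/635 nm; nuclear/cytoplasmic fluorescence ratio scored versus DMSO baseline, gain-of-signal.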

[4] = read-out: Tumor necrosis factor receptor superfamily member 6 (Homo sapiens) (UniProt P25445); test: LTEA_HepaRG_FAS: Life Technologies and Expression Analysis (LTEA) Assay for Fas cell surface death receptor (FAS) using HepaRG (AID 2283447); conditions: mRNA level, 48 h; actives raise or lower the signal
Outline: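 Differentiated HepaRG cells in serum-free induction medium were exposed 48 h to 8 half-log concentrations up to 100 uM in 0.5% DMSO, in duplicate. FAS mRNA was measured by qRT-PCR normalised to ACTB, GAPDH and POLR2A; bidirectional fit versus DMSO.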

[5] = read-out: Fatty acid synthase (Homo sapiens) (UniProt P49327); test: LTEA_HepaRG_FASN: Life Technologies and Expression Analysis (LTEA) Assay for Fatty Acid Synthase (FASN) using HepaRG (AID 2283448); conditions: mRNA level, 48 h; actives raise or lower the signal
Outline: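 In human HepaRG cultures, 48 h chemical exposure (up to 100 uM, 0.5% DMSO) preceded TaqMan qRT-PCR of FASN.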

[6] = read-out: Cyclin D2 (CCND2), CCND2 (gene 894); test: LTEA_HepaRG_CCND2: Life Technologies and Expression Analysis (LTEA) Assay for Cyclin D2 (CCND2) using HepaRG (AID 2283449); conditions: mRNA level, 48 h; actives raise or lower the signal;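 note: CCND2 transcript measured by TaqMan qRT-PCR and normalised to three housekeeping genes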
Outline: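 HepaRG, 48 h dosing, 8-pt half-log curve from 100 uM, 0.5% DMSO; duplicate wells. Readout: CCND2 transcript by microfluidic qRT-PCR, housekeeping-normalised; bidirectional fit vs DMSO baseline.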

[7] = read-out: Cyclin Dependent Kinase Inhibitor 1A (CDKN1A), CDKN1A (gene 1026); test: LTEA_HepaRG_CDKN1A: Life Technologies and Expression Analysis (LTEA) Assay for Cyclin Dependent Kinase Inhibitor 1A (CDKN1A) using HepaRG (AID 2283450); conditions: mRNA level, 48 h; actives raise or lower the signal
Outline: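 Differentiated human HepaRG cells, pre-cultured 48 h, were exposed in duplicate for 48 h in serum-free induction medium to eight half-log concentrations up to 100 uM (0.5% DMSO). CDKN1A mRNA was measured by qRT-PCR, normalized to ACTB/GAPDH/POLR2A, bidirectionally fitted versus DMSO.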

[8] = read-out: Cyclin D1 (CCND1), CCND1 (gene 595); test: LTEA_HepaRG_CCND1: Life Technologies and Expression Analysis (LTEA) Assay for Cyclin D1 (CCND1) using HepaRG (AID 2283451); conditions: mRNA level, 48 h; actives raise or lower the signal
Outline: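 Differentiated human HepaRG cells in serum-free induction medium were exposed 48 h to eight half-log concentrations up to 100 uM in 0.5% DMSO; mRNA quantified by TaqMan qRT-PCR, normalized to ACTB, GAPDH, POLR2A, fitted bidirectionally versus DMSO.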

[9] = read-out: catalase (CAT), CAT (gene 847); test: LTEA_HepaRG_CAT: Life Technologies and Expression Analysis (LTEA) Assay for catalase (CAT) using HepaRG (AID 2283452); conditions: mRNA level, 48 h; actives raise or lower the signal;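 for AC50: TaqMan qRT-PCR signal normalized to ACTB GAPDH and POLR2A housekeeping genes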
Outline: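 HepaRG cells in serum-free induction medium, 0.5% DMSO vehicle, exposed 48 h in duplicate over 8 half-log concentrations from 100 uM. CAT mRNA measured by qRT-PCR, normalized to ACTB, GAPDH, POLR2A; bidirectional fit versus DMSO.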

[10] = read-out: flavin-containing dimethylaniline monooxygenases 3 (FMO3), FMO3 (gene 2328); test: LTEA_HepaRG_FMO3: Life Technologies and Expression Analysis (LTEA) Assay for flavin-containing dimethylaniline monooxygenases 3 (FMO3) using HepaRG (AID 2283453); conditions: mRNA level, 48 h; actives raise or lower the signal;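 for AC50: FMO3 transcript by TaqMan qRT-PCR normalized to ACTB GAPDH and POLR2A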
Outline: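 Eight-point concentration-response in serum-free HepaRG cultures (top 100 uM, 0.5% DMSO, 48 h). Read-out: FMO3 mRNA level normalized to three endogenous control genes, fitted bidirectionally versus vehicle.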

[11] = read-out: Cytochrome P450 (CYP1A1), CYP1A1 (gene 1543); test: LTEA_HepaRG_CYP1A1: Life Technologies and Expression Analysis (LTEA) Assay for Cytochrome P450 (CYP1A1) using HepaRG (AID 2283454); conditions: mRNA level, 48 h; actives raise or lower the signal
Outline: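 Differentiated HepaRG cells in serum-free induction medium were exposed in duplicate for 48 h to eight half-log concentrations up to 100 uM in 0.5% DMSO. CYP1A1 mRNA was quantified by TaqMan qRT-PCR, normalized to ACTB, GAPDH and POLR2A.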

[12] = CEETOX_H295R_11DCORT: CeeTox H295R High-throughput Steroidogenesis Assay for 11-Deoxycortisol (11DCORT) (AID 2283432); conditions: actives raise or lower the signal;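 for AC50: 11-deoxycortisol secreted into the medium measured by LC-MS/MS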
Outline: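 H295R cells; 10 uM forskolin prestim 48 h; compound in 0.1% DMSO 48 h; media extracted with MTBE; 11-deoxycortisol by LC-MS/MS, 7-point standard curve; gain/loss vs DMSO baseline; viability by MTT in same wells.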

[13] = CEETOX_H295R_OHPREG: CeeTox H295R High-throughput Steroidogenesis Assay for OH-Pregnenolone (OHPREG) (AID 2283434); conditions: actives raise or lower the signal
Outline: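 H295R, 10 uM forskolin pre-stim 48 h; test chemical 48 h, 0.1% DMSO final. MTBE extraction, reverse-phase C18 HPLC-ESI+ MS/MS of medium. Gain/loss vs DMSO; viability by MTT in same wells.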

[14] = CEETOX_H295R_OHPROG: CeeTox H295R High-throughput Steroidogenesis Assay for OH-Progesterone (OHPROG) (AID 2283435); conditions: actives raise or lower the signal;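 for AC50: 17alpha-hydroxyprogesterone secreted into medium measured by HPLC-MS/MS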
Outline: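 Human adrenocortical H295R cells, passage 10 or lower, were treated with chemical for 48 h after forskolin priming, and hormone output in the medium was quantified by LC-MS/MS.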

[15] = CEETOX_H295R_ANDR: CeeTox H295R High-throughput Steroidogenesis Assay for Androstenedione (ANDR) (AID 2283436); conditions: actives raise or lower the signal
Outline: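 48 h chemical exposure, H295R cells, DMEM/F12 + ITS+ and Nu-Serum. Medium androstenedione: MTBE extraction, C18 reverse-phase HPLC, ESI+ MS/MS. Fit bidirectional vs DMSO; MTT viability in same wells.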

[16] = CEETOX_H295R_CORTIC: CeeTox H295R High-throughput Steroidogenesis Assay for Corticosterone (CORTIC) (AID 2283437); conditions: actives raise or lower the signal;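 note: corticosterone secreted into medium quantified by mass spectrometry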
Outline: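 48 h forskolin (10 uM) prestim, then 48 h chemical exposure, final DMSO 0.1%. Readout: corticosterone in medium by LC-MS/MS after MTBE extraction. Gain/loss fit vs DMSO; MTT viability in same wells.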

[17] = CEETOX_H295R_DOC: CeeTox H295R High-throughput Steroidogenesis Assay for DOC (AID 2283439); conditions: actives raise or lower the signal
Outline: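 H295R, fsk 10 uM ×48 h pre, cmpd ×48 h (0.1% DMSO). Media → MTBE extr. → LC-MS/MS, DOC. Bidirectional fit vs DMSO; MTT viability same wells, re-test diluted if <70%.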

[18] = CEETOX_H295R_ESTRADIOL: CeeTox H295R High-throughput Steroidogenesis Assay for Estradiol (AID 2283440); conditions: actives raise or lower the signal;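 note: estradiol secreted into medium quantified by LC-MS/MS after dansyl derivatisation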
Outline: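 H295R adrenocortical cells were prestimulated with 10 uM forskolin for 48 h, then exposed to test chemical in 0.1% DMSO for 48 h. Medium estradiol was extracted with MTBE, dansyl-derivatized and quantified by HPLC-MS/MS; bidirectional fit versus DMSO.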

[19] = CEETOX_H295R_ESTRONE: CeeTox H295R High-throughput Steroidogenesis Assay for Estrone (AID 2283441); conditions: actives raise or lower the signal;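 note: estrone secreted into medium measured by LC-MS/MS after dansyl derivatization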
Outline: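 Forskolin-stimulated H295R cells are treated 48 h with chemical, and estrone in the medium is measured by LC-MS/MS. Activity is fitted in both directions relative to DMSO controls, with chemicals diluted until MTT viability reaches at least 70%.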

[20] = CEETOX_H295R_PROG: CeeTox H295R High-throughput Steroidogenesis Assay for Progesterone (PROG) (AID 2283442); conditions: actives raise or lower the signal;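 for AC50: human H295R adrenal cells primed with 10 µM forskolin before dosing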
Outline: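 H295R human adrenal cells were prestimulated with 10 uM forskolin for 48 h, then exposed to test chemical (0.1% DMSO final) for 48 h. Medium progesterone was MTBE-extracted and quantified by HPLC-MS/MS, with bidirectional fitting against DMSO.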

Measured: AC50

Sequence of Fatty acid synthase (Homo sapiens) (P49327 whole entry, looked up): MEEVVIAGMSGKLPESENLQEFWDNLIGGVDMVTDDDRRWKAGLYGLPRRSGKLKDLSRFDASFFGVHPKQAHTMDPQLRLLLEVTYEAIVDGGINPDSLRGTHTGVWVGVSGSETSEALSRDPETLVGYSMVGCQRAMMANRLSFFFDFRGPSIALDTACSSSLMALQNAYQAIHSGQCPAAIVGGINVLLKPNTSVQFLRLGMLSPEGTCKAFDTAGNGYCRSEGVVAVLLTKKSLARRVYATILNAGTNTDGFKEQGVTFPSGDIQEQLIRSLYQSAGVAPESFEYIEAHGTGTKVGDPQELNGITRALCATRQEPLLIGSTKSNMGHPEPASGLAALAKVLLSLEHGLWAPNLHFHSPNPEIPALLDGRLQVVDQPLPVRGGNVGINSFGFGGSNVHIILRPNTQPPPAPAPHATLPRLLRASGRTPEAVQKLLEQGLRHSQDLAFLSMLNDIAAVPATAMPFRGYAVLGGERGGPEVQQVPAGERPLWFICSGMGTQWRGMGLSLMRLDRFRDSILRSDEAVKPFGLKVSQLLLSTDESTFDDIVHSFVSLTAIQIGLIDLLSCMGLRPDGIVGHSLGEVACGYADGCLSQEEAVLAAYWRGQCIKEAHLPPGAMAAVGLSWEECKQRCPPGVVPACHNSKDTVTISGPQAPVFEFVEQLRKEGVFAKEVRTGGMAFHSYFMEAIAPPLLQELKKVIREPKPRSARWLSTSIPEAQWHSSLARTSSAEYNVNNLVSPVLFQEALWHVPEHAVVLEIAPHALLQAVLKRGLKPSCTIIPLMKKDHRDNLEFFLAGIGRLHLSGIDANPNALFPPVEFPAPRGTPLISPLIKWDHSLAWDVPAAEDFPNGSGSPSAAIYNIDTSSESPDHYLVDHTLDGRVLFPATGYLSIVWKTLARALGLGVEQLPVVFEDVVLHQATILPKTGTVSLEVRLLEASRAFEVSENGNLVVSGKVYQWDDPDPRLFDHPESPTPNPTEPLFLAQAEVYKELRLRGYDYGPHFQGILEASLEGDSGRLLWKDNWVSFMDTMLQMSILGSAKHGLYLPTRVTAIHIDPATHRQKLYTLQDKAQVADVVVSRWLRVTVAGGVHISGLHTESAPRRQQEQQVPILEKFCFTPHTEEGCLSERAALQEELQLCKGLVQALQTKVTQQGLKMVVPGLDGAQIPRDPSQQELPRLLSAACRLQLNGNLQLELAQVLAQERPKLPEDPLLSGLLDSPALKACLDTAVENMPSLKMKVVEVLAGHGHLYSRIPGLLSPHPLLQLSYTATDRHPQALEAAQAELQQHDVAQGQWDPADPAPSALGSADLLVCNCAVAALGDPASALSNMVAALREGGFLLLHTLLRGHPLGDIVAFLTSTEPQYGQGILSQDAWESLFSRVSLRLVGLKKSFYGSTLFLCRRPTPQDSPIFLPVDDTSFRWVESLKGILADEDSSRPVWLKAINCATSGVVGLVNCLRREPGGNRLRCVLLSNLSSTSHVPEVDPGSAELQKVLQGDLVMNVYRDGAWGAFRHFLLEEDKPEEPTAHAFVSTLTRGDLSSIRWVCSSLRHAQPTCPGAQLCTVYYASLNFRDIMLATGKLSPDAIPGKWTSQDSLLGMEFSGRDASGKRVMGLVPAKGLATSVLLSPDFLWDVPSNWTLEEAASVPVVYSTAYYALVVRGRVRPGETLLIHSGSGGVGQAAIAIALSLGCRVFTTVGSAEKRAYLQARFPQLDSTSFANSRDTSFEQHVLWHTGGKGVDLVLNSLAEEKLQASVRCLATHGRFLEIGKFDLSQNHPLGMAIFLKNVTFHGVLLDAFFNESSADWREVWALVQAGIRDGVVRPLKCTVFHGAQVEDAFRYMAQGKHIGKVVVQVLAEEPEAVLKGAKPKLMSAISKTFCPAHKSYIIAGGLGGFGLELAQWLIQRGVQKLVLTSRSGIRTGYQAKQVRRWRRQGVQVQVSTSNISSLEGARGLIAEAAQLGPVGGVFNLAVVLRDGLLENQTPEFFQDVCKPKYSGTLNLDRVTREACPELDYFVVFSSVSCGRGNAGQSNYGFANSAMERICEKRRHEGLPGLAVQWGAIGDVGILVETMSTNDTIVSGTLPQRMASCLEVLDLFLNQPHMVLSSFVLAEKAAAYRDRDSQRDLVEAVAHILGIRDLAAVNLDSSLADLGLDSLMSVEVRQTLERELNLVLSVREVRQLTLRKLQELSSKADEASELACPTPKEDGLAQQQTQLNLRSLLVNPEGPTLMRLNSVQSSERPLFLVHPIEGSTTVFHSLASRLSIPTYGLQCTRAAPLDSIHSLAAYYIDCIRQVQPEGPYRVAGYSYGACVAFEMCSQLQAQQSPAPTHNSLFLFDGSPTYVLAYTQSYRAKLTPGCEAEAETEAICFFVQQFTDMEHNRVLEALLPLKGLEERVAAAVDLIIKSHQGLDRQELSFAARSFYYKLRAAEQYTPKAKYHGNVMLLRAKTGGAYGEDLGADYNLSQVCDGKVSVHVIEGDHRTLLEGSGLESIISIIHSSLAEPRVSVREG

O=S(=O)(O)C(F)(F)C(F)(F)C(F)(F)C(F)(F)F
inactive: [1] | [2] | [3] | [4] | [5] | [6] | [7] | [8] | [9] | [10] | [11]

Nn1cnnc1
active: [11] 50 µM
inactive: [1] | [2] | [3] | [4] | [5] | [6] | [7] | [8] | [9] | [10]

O=C(NC(=O)c1c(F)cccc1F)Nc1cc(Cl)c(OC(F)(F)C(F)F)c(Cl)c1
active: [5] 50 µM | [10] 50 µM | [11] 3.34 µM
not listed: [1]
inactive: all other assays above

C[C@]12CCC(=O)C=C1CC[C@@H]1[C@@H]2CC[C@]2(C)C(=O)CC[C@@H]12
active: [13] 8.12 µM | [14] 0.535 µM | [20] 0.271 µM | [5] 82.7 µM
not listed: [6] | [12] | [15] | [16] | [17]
inactive: all other assays above

CC(C)C(=O)OCC(C)(C)C(OC(=O)C(C)C)C(C)C (stereo not drawn)
inactive: [1] | [2] | [3] | [4] | [5] | [7] | [8] | [9] | [10] | [11]

Cc1ccc(O)c(C)c1
not listed: [15]
inactive: all other assays above

O=C(NC(=O)c1cc(F)c(F)cc1Cl)Nc1cc(F)ccc1N1CCC(C(=O)O)CC1
inactive: [1] | [2] | [3] | [4] | [5] | [6] | [7] | [8] | [9] | [10]
active: [11] 25 µM

Oc1ccc(Cl)cc1Cl
active: [14] 22.2 µM | [18] 17 µM | [19] 24.4 µM
not listed: [1] | [7] | [15]
inactive: all other assays above

Cc1ccccc1CO[C@@H]1C[C@@]2(C(C)C)CC[C@]1(C)O2
active: [13] 50 µM | [15] 50 µM | [11] 44.4 µM
not listed: [1] | [12] | [16] | [17] | [18] | [19]
inactive: all other assays above

C1CC2OC2CC1C1CO1 (stereo not drawn)
inactive: [1] | [2] | [3] | [4] | [5] | [7] | [9] | [10] | [11]

Nc1ccc(-c2ccc(N)cc2)cc1
active: [12] 79.6 µM | [13] 14.3 µM | [14] 37.4 µM | [16] 2.96 µM | [17] 17.7 µM | [20] 15.2 µM | [11] 50 µM
not listed: [1] | [15]
inactive: all other assays above

CCSC(=O)N(CC)C1CCCCC1
not listed: [1] | [13] | [15] | [18] | [19]
inactive: all other assays above

ClC1=C(Cl)[C@]2(Cl)[C@@H]3[C@H]4C[C@H]([C@@H]5O[C@H]45)[C@@H]3[C@@]1(Cl)C2(Cl)Cl
active: [12] 7.42 µM | [13] 1.48 µM | [14] 13 µM | [17] 14.6 µM | [20] 3 µM | [5] 87.6 µM | [9] 13.3 µM | [10] 50 µM
inactive: [2] | [3] | [16] | [4] | [7] | [8] | [11]

CCC(=O)O[C@H]1CC[C@H]2[C@@H]3CCC4=CC(=O)CC[C@]4(C)[C@H]3CC[C@]12C
active: [12] 75.1 µM | [13] 34.1 µM | [14] 3.14 µM | [15] 22.8 µM | [17] 1.77 µM | [18] 0.643 µM | [19] 1.31 µM | [20] 2.65 µM | [11] 13.1 µM
not listed: [1]
inactive: all other assays above
